Source: PMC11006913
Substitutions are numbered along the chain they refer to.

What was measured:
Assay in all cases: PBM; 200 nM protein, PBS
Settings in all cases: dsDNA, one strand shown
HESX1 [1] = molecular target: HESX1 (Homo sapiens, UniProt Q9UBX0 95-180, R165K)
HESX1 [2] = molecular target: HESX1 (Homo sapiens, UniProt Q9UBX0 95-180)
HESX1 [3] = molecular target: HESX1 (Homo sapiens, UniProt Q9UBX0 95-180, P111T)
HOXB4 [4] = molecular target: HOXB4 (Homo sapiens, UniProt P17483 148-234)
VENTX [5] = molecular target: T1, VENTX (Homo sapiens, UniProt O95231 78-163, R121Q)
T1 sequence: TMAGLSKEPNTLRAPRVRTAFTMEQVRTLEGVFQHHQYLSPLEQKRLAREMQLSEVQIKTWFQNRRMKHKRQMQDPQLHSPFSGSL

HOXB9 [6] = molecular target: HOXB9 (Homo sapiens, UniProt P17482 171-250, T197M)
HOXA4 [7] = molecular target: HOXA4 (Homo sapiens, UniProt Q00056 201-287, W262R)
HOXC9 [8] = molecular target: HOXC9 (Homo sapiens, UniProt P31274 178-260, K195R)
VENTX [9] = molecular target: T2, VENTX (Homo sapiens, UniProt O95231 78-163)
T2 sequence: T1 sequence with Q44R

HOXA7 [10] = molecular target: HOXA7 (Homo sapiens, UniProt P31268 116-202)
HOXC10 [11] = molecular target: HOXC10 (Homo sapiens, UniProt Q9NYD6 254-340)
PAX4 [12] = molecular target: T3, PAX4 (Homo sapiens, UniProt O43316 9-242, R200K)
T3 sequence: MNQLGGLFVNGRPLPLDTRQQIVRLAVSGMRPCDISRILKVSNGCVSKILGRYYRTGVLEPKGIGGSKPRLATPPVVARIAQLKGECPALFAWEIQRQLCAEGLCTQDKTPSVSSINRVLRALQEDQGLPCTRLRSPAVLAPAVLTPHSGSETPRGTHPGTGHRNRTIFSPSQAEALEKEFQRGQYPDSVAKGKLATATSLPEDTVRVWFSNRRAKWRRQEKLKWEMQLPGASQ

VENTX [13] = molecular target: T4, VENTX (Homo sapiens, UniProt O95231 78-163, Y115F)
T4 sequence: T1 sequence with Y38F, Q44R

PAX4 [14] = molecular target: T5, PAX4 (Homo sapiens, UniProt O43316 9-242)
T5 sequence: T3 sequence with K192R

HOXB6 [15] = molecular target: HOXB6 (Homo sapiens, UniProt P17509 132-218, K202E)
HOXA2 [16] = molecular target: HOXA2 (Homo sapiens, UniProt O43364 129-215, R185T)
HOXA4 [17] = molecular target: HOXA4 (Homo sapiens, UniProt Q00056 201-287, R217L)
HOXB9 [18] = molecular target: HOXB9 (Homo sapiens, UniProt P17482 171-250)
HOXB4 [19] = molecular target: HOXB4 (Homo sapiens, UniProt P17483 148-234, V174I)
HOXC9 [20] = molecular target: HOXC9 (Homo sapiens, UniProt P31274 178-260)
PAX4 [21] = molecular target: T6, PAX4 (Homo sapiens, UniProt O43316 9-242, R200Q)
T6 sequence: T3 sequence with K192Q

HOXC9 [22] = molecular target: HOXC9 (Homo sapiens, UniProt P31274 178-260, R193K)
HOXA2 [23] = molecular target: HOXA2 (Homo sapiens, UniProt O43364 129-215, R185K)
PAX4 [24] = molecular target: T7, PAX4 (Homo sapiens, UniProt O43316 9-242, F177V)
T7 sequence: T3 sequence with F169V, K192R

HOXA4 [25] = molecular target: HOXA4 (Homo sapiens, UniProt Q00056 201-287)
HOXC10 [26] = molecular target: HOXC10 (Homo sapiens, UniProt Q9NYD6 254-340, K271E)
PAX4 [27] = molecular target: T8, PAX4 (Homo sapiens, UniProt O43316 9-242, F177Y)
T8 sequence: T3 sequence with F169Y, K192R

VAX1 [28] = molecular target: VAX1 (Homo sapiens, UniProt Q5SQQ9 86-172)
HOXD13 = HOXD13 (Homo sapiens, UniProt P35453 263-343, T313A)
HOXB9 [29] = molecular target: HOXB9 (Homo sapiens, UniProt P17482 171-250, R186Q)
HOXC9 [30] = molecular target: HOXC9 (Homo sapiens, UniProt P31274 178-260, R222W)
VAX1 [31] = molecular target: VAX1 (Homo sapiens, UniProt Q5SQQ9 86-172, T142I)
PAX4 [32] = molecular target: T9, PAX4 (Homo sapiens, UniProt O43316 9-242, R227W)
T9 sequence: T3 sequence with K192R, R219W

HOXA2 [33] = molecular target: HOXA2 (Homo sapiens, UniProt O43364 129-215, Y150S)
HOXA7 [34] = molecular target: HOXA7 (Homo sapiens, UniProt P31268 116-202, W177C)
HOXA4 [35] = molecular target: HOXA4 (Homo sapiens, UniProt Q00056 201-287, W262F)
HOXA2 [36] = molecular target: HOXA2 (Homo sapiens, UniProt O43364 129-215)
VAX1 [37] = molecular target: VAX1 (Homo sapiens, UniProt Q5SQQ9 86-172, K157R)
HOXB6 [38] = molecular target: HOXB6 (Homo sapiens, UniProt P17509 132-218)
HOXB6 (Homo sapiens, UniProt P17509 132-218), sequence (P17509 132-218): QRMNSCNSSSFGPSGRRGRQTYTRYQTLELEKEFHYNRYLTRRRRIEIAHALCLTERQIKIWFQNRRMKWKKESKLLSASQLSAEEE

HESX1 (Homo sapiens, UniProt Q9UBX0 95-180, R165K), sequence (Q9UBX0 95-180 R165K): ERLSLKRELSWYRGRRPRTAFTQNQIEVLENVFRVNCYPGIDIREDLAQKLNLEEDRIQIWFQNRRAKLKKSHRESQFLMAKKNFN
HESX1 (Homo sapiens, UniProt Q9UBX0 95-180), sequence (Q9UBX0 95-180): as the sequence (Q9UBX0 95-180 R165K) above, with K71R counted along it
HESX1 (Homo sapiens, UniProt Q9UBX0 95-180, P111T), sequence (Q9UBX0 95-180 P111T): as the sequence (Q9UBX0 95-180 R165K) above, with P17T, K71R counted along it
VAX1 (Homo sapiens, UniProt Q5SQQ9 86-172, T142I), sequence (Q5SQQ9 86-172 T142I): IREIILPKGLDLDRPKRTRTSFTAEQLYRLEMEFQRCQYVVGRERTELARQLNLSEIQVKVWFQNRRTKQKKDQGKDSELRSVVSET
VAX1 (Homo sapiens, UniProt Q5SQQ9 86-172), sequence (Q5SQQ9 86-172): as the sequence (Q5SQQ9 86-172 T142I) above, with I57T counted along it
VAX1 (Homo sapiens, UniProt Q5SQQ9 86-172, K157R), sequence (Q5SQQ9 86-172 K157R): as the sequence (Q5SQQ9 86-172 T142I) above, with I57T, K72R counted along it
HOXC10 (Homo sapiens, UniProt Q9NYD6 254-340), sequence (Q9NYD6 254-340): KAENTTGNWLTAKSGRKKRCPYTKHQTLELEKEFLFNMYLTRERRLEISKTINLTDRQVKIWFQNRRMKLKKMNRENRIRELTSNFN
HOXA2 (Homo sapiens, UniProt O43364 129-215, R185T), sequence (O43364 129-215 R185T): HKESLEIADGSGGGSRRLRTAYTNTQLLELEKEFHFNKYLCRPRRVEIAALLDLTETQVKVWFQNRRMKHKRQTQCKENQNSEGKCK
HOXB9 (Homo sapiens, UniProt P17482 171-250, R186Q), sequence (P17482 171-250 R186Q): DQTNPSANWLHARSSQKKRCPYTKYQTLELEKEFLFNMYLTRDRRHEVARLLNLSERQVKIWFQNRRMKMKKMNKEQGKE
HOXC9 (Homo sapiens, UniProt P31274 178-260), sequence (P31274 178-260): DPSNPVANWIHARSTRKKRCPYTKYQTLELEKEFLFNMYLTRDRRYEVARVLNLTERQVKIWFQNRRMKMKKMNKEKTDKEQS
HOXA4 (Homo sapiens, UniProt Q00056 201-287, W262F), sequence (Q00056 201-287 W262F): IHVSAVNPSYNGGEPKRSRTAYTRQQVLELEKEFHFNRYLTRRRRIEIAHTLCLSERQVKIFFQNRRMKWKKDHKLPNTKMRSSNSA
HOXA4 (Homo sapiens, UniProt Q00056 201-287, W262R), sequence (Q00056 201-287 W262R): as the sequence (Q00056 201-287 W262F) above, with F62R counted along it
HOXC9 (Homo sapiens, UniProt P31274 178-260, R222W), sequence (P31274 178-260 R222W): as the sequence (P31274 178-260) above, with R45W counted along it
HOXA7 (Homo sapiens, UniProt P31268 116-202), sequence (P31268 116-202): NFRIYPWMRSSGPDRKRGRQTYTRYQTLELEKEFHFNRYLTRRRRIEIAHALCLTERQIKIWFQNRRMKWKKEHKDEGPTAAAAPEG
HOXA2 (Homo sapiens, UniProt O43364 129-215, R185K), sequence (O43364 129-215 R185K): as the sequence (O43364 129-215 R185T) above, with T57K counted along it
HOXB9 (Homo sapiens, UniProt P17482 171-250), sequence (P17482 171-250): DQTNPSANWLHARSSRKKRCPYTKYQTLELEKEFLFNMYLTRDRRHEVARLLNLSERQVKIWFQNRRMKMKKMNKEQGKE
HOXB6 (Homo sapiens, UniProt P17509 132-218, K202E), sequence (P17509 132-218 K202E): as the sequence (P17509 132-218) above, with K71E counted along it
HOXA4 (Homo sapiens, UniProt Q00056 201-287), sequence (Q00056 201-287): as the sequence (Q00056 201-287 W262F) above, with F62W counted along it
HOXD13, sequence (P35453 263-343 T313A): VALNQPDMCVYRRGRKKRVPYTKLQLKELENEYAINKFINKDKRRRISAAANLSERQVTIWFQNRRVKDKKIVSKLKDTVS
HOXC10 (Homo sapiens, UniProt Q9NYD6 254-340, K271E), sequence (Q9NYD6 254-340 K271E): as the sequence (Q9NYD6 254-340) above, with K18E counted along it
HOXA4 (Homo sapiens, UniProt Q00056 201-287, R217L), sequence (Q00056 201-287 R217L): as the sequence (Q00056 201-287 W262F) above, with R17L, F62W counted along it
HOXB4 (Homo sapiens, UniProt P17483 148-234), sequence (P17483 148-234): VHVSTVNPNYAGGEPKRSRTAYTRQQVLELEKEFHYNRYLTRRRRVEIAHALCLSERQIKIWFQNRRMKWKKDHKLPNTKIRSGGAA
HOXC9 (Homo sapiens, UniProt P31274 178-260, R193K), sequence (P31274 178-260 R193K): as the sequence (P31274 178-260) above, with R16K counted along it
HOXA2 (Homo sapiens, UniProt O43364 129-215, Y150S), sequence (O43364 129-215 Y150S): as the sequence (O43364 129-215 R185T) above, with Y22S, T57R counted along it
HOXB9 (Homo sapiens, UniProt P17482 171-250, T197M), sequence (P17482 171-250 T197M): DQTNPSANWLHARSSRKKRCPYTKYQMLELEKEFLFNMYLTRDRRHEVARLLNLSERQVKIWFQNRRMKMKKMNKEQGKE
HOXB4 (Homo sapiens, UniProt P17483 148-234, V174I), sequence (P17483 148-234 V174I): as the sequence (P17483 148-234) above, with V27I counted along it
HOXA2 (Homo sapiens, UniProt O43364 129-215), sequence (O43364 129-215): as the sequence (O43364 129-215 R185T) above, with T57R counted along it
HOXC9 (Homo sapiens, UniProt P31274 178-260, K195R), sequence (P31274 178-260 K195R): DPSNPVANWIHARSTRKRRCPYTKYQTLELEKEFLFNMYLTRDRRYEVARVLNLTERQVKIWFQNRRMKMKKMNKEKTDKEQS
HOXA7 (Homo sapiens, UniProt P31268 116-202, W177C), sequence (P31268 116-202 W177C): as the sequence (P31268 116-202) above, with W62C counted along it

Q: What does the source list for ACTATAGA?
A: binding signal (HESX1 [1]): 7.13 upbm affinity estimate (log intensity, higher = more binding, comparable within an allelic series); binding signal (HESX1 [2]): 7.13 upbm affinity estimate (log intensity, higher = more binding, comparable within an allelic series); binding signal (HESX1 [3]): 7.02 upbm affinity estimate (log intensity, higher = more binding, comparable within an allelic series)

Q: For CATTAATG, which binding signal (HOXB4 [4]) is on record?
A: The binding signal was 13.4 upbm affinity estimate (log intensity, higher = more binding, comparable within an allelic series).

Q: And the binding signal (VENTX [5])?
A: The binding signal was 11.8 upbm affinity estimate (log intensity, higher = more binding, comparable within an allelic series).

Q: What about the binding signal (HOXB9 [6]) of the same sequence?
A: Its binding signal is 10.3 upbm affinity estimate (log intensity, higher = more binding, comparable within an allelic series).

Q: And the binding signal (HOXA4 [7])?
A: The binding signal was 10.7 upbm affinity estimate (log intensity, higher = more binding, comparable within an allelic series).

Q: What about the binding signal (HOXC9 [8]) of the same sequence?
A: Its binding signal is 12.8 upbm affinity estimate (log intensity, higher = more binding, comparable within an allelic series).

Q: And the binding signal (VENTX [9])?
A: Its binding signal is 12.5 upbm affinity estimate (log intensity, higher = more binding, comparable within an allelic series).

Q: And the binding signal (HOXA7 [10])?
A: Its binding signal is 12 upbm affinity estimate (log intensity, higher = more binding, comparable within an allelic series).

Q: What about the binding signal (HOXC10 [11]) of the same sequence?
A: Its binding signal is 12.3 upbm affinity estimate (log intensity, higher = more binding, comparable within an allelic series).

Q: What about the binding signal (PAX4 [12]) of the same sequence?
A: The binding signal was 11.8 upbm affinity estimate (log intensity, higher = more binding, comparable within an allelic series).

Q: What about the binding signal (VENTX [13]) of the same sequence?
A: The binding signal was 11.8 upbm affinity estimate (log intensity, higher = more binding, comparable within an allelic series).

Q: And the binding signal (PAX4 [14])?
A: Its binding signal is 12.2 upbm affinity estimate (log intensity, higher = more binding, comparable within an allelic series).

Q: And the binding signal (HOXB6 [15])?
A: Its binding signal is 10.3 upbm affinity estimate (log intensity, higher = more binding, comparable within an allelic series).

Q: What about the binding signal (HOXA2 [16]) of the same sequence?
A: Its binding signal is 12.6 upbm affinity estimate (log intensity, higher = more binding, comparable within an allelic series).

Q: What about the binding signal (HOXA4 [17]) of the same sequence?
A: The binding signal was 12.3 upbm affinity estimate (log intensity, higher = more binding, comparable within an allelic series).

Q: And the binding signal (HOXB9 [18])?
A: The binding signal was 12.1 upbm affinity estimate (log intensity, higher = more binding, comparable within an allelic series).

Q: What about the binding signal (HOXB4 [19]) of the same sequence?
A: Its binding signal is 14 upbm affinity estimate (log intensity, higher = more binding, comparable within an allelic series).

Q: And the binding signal (HOXC9 [20])?
A: Its binding signal is 12.9 upbm affinity estimate (log intensity, higher = more binding, comparable within an allelic series).

Q: What about the binding signal (PAX4 [21]) of the same sequence?
A: The binding signal was 11.9 upbm affinity estimate (log intensity, higher = more binding, comparable within an allelic series).

Q: What about the binding signal (HOXC9 [22]) of the same sequence?
A: Its binding signal is 12.8 upbm affinity estimate (log intensity, higher = more binding, comparable within an allelic series).

Q: And the binding signal (HOXA2 [23])?
A: Its binding signal is 13.4 upbm affinity estimate (log intensity, higher = more binding, comparable within an allelic series).

Q: And the binding signal (PAX4 [24])?
A: Its binding signal is 10.5 upbm affinity estimate (log intensity, higher = more binding, comparable within an allelic series).

Q: And the binding signal (HOXA4 [25])?
A: The binding signal was 14.2 upbm affinity estimate (log intensity, higher = more binding, comparable within an allelic series).

Q: And the binding signal (HOXC10 [26])?
A: The binding signal was 12.2 upbm affinity estimate (log intensity, higher = more binding, comparable within an allelic series).

Q: And the binding signal (PAX4 [27])?
A: Its binding signal is 11 upbm affinity estimate (log intensity, higher = more binding, comparable within an allelic series).

Q: And the binding signal (VAX1 [28])?
A: Its binding signal is 12.7 upbm affinity estimate (log intensity, higher = more binding, comparable within an allelic series).

Q: And the binding signal (HOXD13)?
A: The binding signal was 11.6 upbm affinity estimate (log intensity, higher = more binding, comparable within an allelic series).

Q: What about the binding signal (HOXB9 [29]) of the same sequence?
A: Its binding signal is 11.9 upbm affinity estimate (log intensity, higher = more binding, comparable within an allelic series).

Q: And the binding signal (HOXC9 [30])?
A: Its binding signal is 11 upbm affinity estimate (log intensity, higher = more binding, comparable within an allelic series).

Q: What about the binding signal (VAX1 [31]) of the same sequence?
A: Its binding signal is 12.5 upbm affinity estimate (log intensity, higher = more binding, comparable within an allelic series).

Q: What about the binding signal (PAX4 [32]) of the same sequence?
A: Its binding signal is 10.9 upbm affinity estimate (log intensity, higher = more binding, comparable within an allelic series).

Q: What about the binding signal (HOXA2 [33]) of the same sequence?
A: Its binding signal is 11.1 upbm affinity estimate (log intensity, higher = more binding, comparable within an allelic series).

Q: What about the binding signal (HOXA7 [34]) of the same sequence?
A: Its binding signal is 8.9 upbm affinity estimate (log intensity, higher = more binding, comparable within an allelic series).

Q: What about the binding signal (HOXA4 [35]) of the same sequence?
A: Its binding signal is 11.7 upbm affinity estimate (log intensity, higher = more binding, comparable within an allelic series).

Q: And the binding signal (HOXA2 [36])?
A: The binding signal was 12.3 upbm affinity estimate (log intensity, higher = more binding, comparable within an allelic series).

Q: What about the binding signal (VAX1 [37]) of the same sequence?
A: Its binding signal is 12.8 upbm affinity estimate (log intensity, higher = more binding, comparable within an allelic series).

Q: What about the binding signal (HOXB6 [38]) of the same sequence?
A: Its binding signal is 12.4 upbm affinity estimate (log intensity, higher = more binding, comparable within an allelic series).

Q: Which binding signal (HESX1 [1]) does the source give for ATGTATAA here?
A: Its binding signal is 7.77 upbm affinity estimate (log intensity, higher = more binding, comparable within an allelic series).

Q: And the binding signal (HESX1 [2])?
A: Its binding signal is 7.72 upbm affinity estimate (log intensity, higher = more binding, comparable within an allelic series).

Q: And the binding signal (HESX1 [3])?
A: Its binding signal is 7.36 upbm affinity estimate (log intensity, higher = more binding, comparable within an allelic series).

Q: For CATAATAC, which binding signal (HESX1 [1]) is on record?
A: Its binding signal is 7.93 upbm affinity estimate (log intensity, higher = more binding, comparable within an allelic series).

Q: What about the binding signal (HESX1 [2]) of the same sequence?
A: Its binding signal is 8.07 upbm affinity estimate (log intensity, higher = more binding, comparable within an allelic series).

Q: What about the binding signal (VAX1 [28]) of the same sequence?
A: The binding signal was 10.4 upbm affinity estimate (log intensity, higher = more binding, comparable within an allelic series).

Q: What about the binding signal (VAX1 [31]) of the same sequence?
A: Its binding signal is 10 upbm affinity estimate (log intensity, higher = more binding, comparable within an allelic series).

Q: What about the binding signal (VAX1 [37]) of the same sequence?
A: The binding signal was 10.1 upbm affinity estimate (log intensity, higher = more binding, comparable within an allelic series).
